Hits are enriched below; roughly 1.6% of the tested compounds scored in any of these assays.
KCNQ2 inh = KCNQ2 (rat) channel inhibition. O88943. CHO-K1 KCNQ2, FluxOR thallium flux, 20 min; active compounds read low. B-score at 10 µM. actives 1.1% (n = 310,000);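 active means fluorescence ratio B-score at most minus 3 library SDs, with starting brightness B-score within 2 library SDs, cut at about -5.5 in these data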
KCNQ2 enhance = potentiators of rat KCNQ2 potassium channel. O88943. CHO-K1 KCNQ2, FluxOR thallium flux fluorescence; active compounds read high. B-score at 10 µM. actives 0.54% (n = 310,000). AID 2239;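 active means fluorescence ratio B-score at least 3 SD of library B-scores, with initial fluorescence B-score within 3 of them, cut at about 5.3 in these data; same plate scores as AID 2156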;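 further: B-score of peak minus minimum over baseline fluorescence ratio after K+ and Tl+ stimulus; positive B-score means potentiation of KCNQ2 with more thallium influx and brighter signal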
Each line names hits and unclear results; the compound was inactive in the other large screens.

Cc1ccc2c(c1)-c1c(cnn1CC(=O)N1CCCN(Cc3ccccc3F)C1)CO2	KCNQ2 inh -8.18
Cc1ccc(-c2nc3c(c(=O)[nH]c(=O)n3CC(C)C)n2CC(C)C)cc1[N+](=O)[O-]	none (no result: KCNQ2 enhance)
C/C(=N\N=C(N)N)c1ccc(Cl)c(Cl)c1	none (no result: KCNQ2 enhance)
COc1ccccc1C1=NOC(Cn2c(NCCCO)nc3c2c(=O)n(C)c(=O)n3C)C1 (configuration not stated)	none
O=C(c1cc(Cl)nc2ccccc12)N1CCN(S(=O)(=O)c2cccc(C(F)(F)F)c2)CC1	none
COc1ccccc1NC(=O)CN(Cc1ccco1)C(=O)c1cccs1	none (no result: KCNQ2 enhance)
c1ccc(C[C@H]2CNCCN2CC2(c3ccccc3)CC2)cc1	none
O=C(O)C1=C[C@H](c2csc3ccccc23)C[C@H](OCCCCO)O1	none
Cc1ccc(S(=O)(=O)NCc2ccccc2)cc1C(=O)N1CC(C)CC(C)C1 (configuration not stated)	KCNQ2 inh -6.01
CN(C)CCN(C(=O)c1ccc2c(c1)OCCO2)c1nc2ccc(Cl)cc2s1	none
COc1ccc(N(CC(=O)Nc2cccnc2)S(=O)(=O)c2ccccc2)cc1OC	none (no result: KCNQ2 enhance)
Cc1cc(F)ccc1S(=O)(=O)N1CCCCC1CCNC(=O)C(=O)NCc1ccccn1 (configuration not stated)	none (no result: KCNQ2 enhance)
CC(C)(C)NC(=S)NC(=O)C12CCC3CC(CC(C3)C1)C2	KCNQ2 inh -5.7
CC(C)C(=O)Nc1cc2c3c(c1)CCN3C(=O)CC2	none (no result: KCNQ2 enhance)
O=C(/C=C/c1ccccc1)C1C(=O)c2ccccc2C1=O	KCNQ2 enhance 5.8
NS(=O)(=O)c1ccc(NCc2cc(Cl)ccc2OCc2ccc(F)cc2)cc1	KCNQ2 enhance 7.67
Cc1c(C)c2cc(Cl)c(OCC(=O)N3CCN(c4ccc(F)cc4)CC3)cc2oc1=O	none (no result: KCNQ2 enhance)
COc1ccc(NC(=O)C(CC(C)C)NC(=O)c2ccccc2C)cn1 (configuration not stated)	KCNQ2 inh -7.7
Cc1onc(-c2ccccc2)c1C(=O)NCCc1c[nH]c2ccccc12	KCNQ2 inh -5.7
CC(C)c1ccc(Oc2cccc(C(=O)/C(C#N)=C/N(C)C)c2)cc1	KCNQ2 inh -6.2
CCN(CC(=O)Nc1cc(Cl)ccc1C)c1ncnc2sc(C)c(C)c12	none (no result: KCNQ2 enhance)
O=C(O)CCc1cc(I)c(Oc2ccc(O)c(I)c2)c(I)c1	KCNQ2 enhance 32
O=C(NCc1ccccc1Cl)c1nnc(CS(=O)(=O)c2ccccc2)o1	none (no result: KCNQ2 enhance)
O=[N+]([O-])c1c(NCCO)cc(N2CCCCCC2)c2nonc12	none (no result: KCNQ2 enhance)
Cc1cccc(NC(=O)CSc2nc3ccccc3nc2N2CCCC2)c1C	none
NC(N)=N/N=C/c1ccccc1	none (no result: KCNQ2 enhance)
COc1ccc(C(=O)Nn2c(C)nc3ccccc3c2=O)cc1Br	none
CN(C)S(=O)(=O)c1ccc(-c2csc(N/N=C/c3ccc(O)cc3)n2)cc1	none
NC(=O)C1CCN(C(=O)CC2(CC(=O)O)CCCC2)CC1	none
Nc1cc([N+](=O)[O-])cc2oc(-c3ccccc3)cc12	none (no result: KCNQ2 enhance)
O=C(Cc1sc(-c2ccccc2)nc1-c1ccccc1)Nc1ccccc1	none
COc1ccccc1NS(=O)(=O)c1cc(C(=O)NCc2ccco2)ccc1C	none (no result: KCNQ2 enhance)
COCCN(C(=O)COC(=O)c1c(NC(C)=O)sc(C)c1C)c1c(N)n(Cc2ccccc2)c(=O)[nH]c1=O	none (no result: KCNQ2 enhance)
COc1ccc(S(=O)(=O)N2CCCC2C(=O)NCc2ccccc2Cl)cc1 (configuration not stated)	none (no result: KCNQ2 enhance)
OCCC1CN(CC2CCCCC2)CCN1CC1CCCCC1 (configuration not stated)	KCNQ2 enhance 6.8
COc1ccc(CCNCC(O)COc2cccc(Br)c2)cc1OC (configuration not stated)	none (no result: KCNQ2 enhance)
Cc1cc(C)n(-c2ccc(C(=O)NCc3ccc4c(c3)OCO4)cc2)n1	none
N#Cc1nc(Cc2cccc3ccccc23)oc1N1CCOCC1	none
Cc1cccc2cc(C(c3nnnn3Cc3ccccc3)N3CCN(C)CC3)c(=O)[nH]c12 (configuration not stated)	none (no result: KCNQ2 enhance)
CC1CC(C)CN(c2ccc(C(=O)OCC(=O)NC3CCCc4ccccc43)cc2[N+](=O)[O-])C1 (configuration not stated)	KCNQ2 inh -7.77
O=C(CSc1nc2ccccc2s1)N1c2ccccc2Sc2ccc(C(F)(F)F)cc21	KCNQ2 inh -6.5
COc1ccccc1-c1ccc(SCc2cccc(C)c2)nn1	KCNQ2 inh -6.22
CCOC(=O)CN1C(=O)N[C@@H](c2cccc(F)c2)C(C(C)=O)=C1C	none (no result: KCNQ2 enhance)
COc1ccc(-c2cc(C(=O)NCC3CCCO3)c3cc(C)ccc3n2)cc1 (configuration not stated)	KCNQ2 inh -5.6
Cn1c(=O)c([N+](=O)[O-])c(Cl)c2ccccc21	KCNQ2 inh -6.2
CCC(C)n1cnc2c(c1=O)c1nc3ccccc3nc1n2Cc1ccc2c(c1)OCO2 (configuration not stated)	none
CC1CC1C(=O)NCCc1ccc(Cl)cc1 (configuration not stated)	none
N/C(=N\OC(=O)c1cccc2ccccc12)c1cccc([N+](=O)[O-])c1	none
O=C(Cc1c(F)cccc1Cl)Nc1ccccc1N1CCCCC1	none (no result: KCNQ2 enhance)
O=C(CN1CCCCC1)Nc1ccccc1Oc1ccccc1	none (no result: KCNQ2 enhance)
CC(=O)N1c2ccc(S(=O)(=O)N3CCCC(C(=O)NCc4ccccc4Cl)C3)cc2CC1C (configuration not stated)	KCNQ2 inh -6.2
O=S(=O)(Cc1noc(-c2ccccc2Cl)n1)c1ccccn1	none
CC(C)=CCc1c(O)c(CC=C(C)C)c2c(c1O)C(=O)CC(c1ccc(O)cc1)O2 (configuration not stated)	none (no result: KCNQ2 enhance)
CCn1c(SCC(=O)N(C)Cc2ccc(OC)c(F)c2)nc2cc(S(N)(=O)=O)ccc21	none
CCc1ccc(C(=O)CSc2n[nH]c(-c3ccncc3)n2)cc1	KCNQ2 enhance 6.3
COc1ccc(N2CCN(c3oc(Cc4cccc5ccccc45)nc3C#N)CC2)cc1	KCNQ2 inh -6.95
OCCN1CCN(CC(O)COc2ccc(C34CC5CC(CC(C5)C3)C4)cc2)CC1 (configuration not stated)	KCNQ2 inh -7.08
COc1cccc(NC(=S)N(Cc2ccccn2)Cc2ccccc2Cl)c1	none (no result: KCNQ2 enhance)
CC(C)(C)NC(=O)C(c1ccccc1)N(C(=O)CNC(=O)c1cccs1)c1cccnc1 (configuration not stated)	none
C=CCn1cnc2c(c1=O)c1nc3ccccc3nc1n2/N=C/c1cc(OC)c(OC)c(OC)c1	KCNQ2 inh -7.86
CCN1/C(=C/C=C/C=C/c2sc3ccccc3[n+]2CC)Sc2ccccc21	KCNQ2 inh -21
COc1cc(OC)c(OC)cc1CN(C)C(c1ccccc1)c1nnnn1-c1ccccc1C (configuration not stated)	none (no result: KCNQ2 enhance)
CCOC(=O)/C(C(=O)Nc1ccccc1Cl)=C1/NC(C)(C)Cc2ccccc21	KCNQ2 inh -8.13
CC(C)(C)C1=NN(C(=O)c2ccccc2)C(O)(C(C)(C)C)C1 (configuration not stated)	none (no result: KCNQ2 enhance)
CC(C)CC(=O)NC(=S)Nc1ccc(S(=O)(=O)Nc2nccs2)cc1	none (no result: KCNQ2 enhance)
CC(C)(C)SCCNC(=O)CN(c1ccccc1)S(=O)(=O)c1ccccc1	none
COc1ccc(C=O)cc1COc1ccc([N+](=O)[O-])c(C)c1	KCNQ2 inh -6.82
Cc1ccc(C)c(OCC(=O)N2CCc3ccccc3C2)c1	none (no result: KCNQ2 enhance)
O=c1[nH]cnc2scc(-c3ccc(Br)cc3)c12	none

Screens as filed in PubChem.
